Our source for the cytotoxicity values is PubChem BioAssay AID431 (Sanford-Burnham Center for Chemical Genomics, 2006).

Structures are written as SMILES. In all, about 63,000 compounds went through this assay and about 1,100 (1.7%) were called active.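 How the source made its calls: active means compounds whose percent cytotoxicity in the single-dose primary screen, scaled between solvent and toxic-drug controls, exceeds 50; inactive means the rest.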 The list comes from a sample in which actives are over-represented; it also holds similar structures and randomly drawn compounds. Results with a measured potency or affinity are listed apart.

A short description of the experiment: cytotoxicity in KRAS-transformed pancreatic duct cells, primary screen, cell-based, fluorescence, HTS (AID 431).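 Further: 0% = DMSO solvent wells and 100% = doxorubicin-treated wells.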 The note with it: HPDE-C7K KRASV12 cells, Alamar Blue viability, 48 h; at 10 µM; active compounds read high. A general note: The colour change of resazurin is a common sign of viable cells or microbes.
For the compound `O=S(=O)(Nc1ccc(S(=O)(=O)N2CCCCC2)cc1)c1cccs1`, the cytotoxicity was -10.1% (inactive).

For the compound `COc1cc(C2N(c3ccccc3)CCN2c2ccccc2)ccc1OC(C)=O`, the cytotoxicity was -13.9% (inactive).

Take `O=C1NC(c2ccncc2)Nc2ccccc21` (configuration not stated): the cytotoxicity is -12.1% (inactive). In the case of `COC(=O)c1ccc(/C(O)=C(\C#N)c2nc3ccccc3s2)cc1` it was 52.1% (active); in that of `c1cnc(NCCNc2ncccn2)nc1`, -5.3% (inactive); in that of `O=C(Cc1cn2ccsc2n1)NCc1ccccc1`, -14.8% (inactive). The result for `COc1ccc(C(=O)NCCn2ccc3ccccc32)c(OC)c1` reads -8.9% (inactive); that for `COc1ccc(S(=O)(=O)n2nc(OC(=O)c3c(-c4ccccc4Cl)noc3C)cc2N)cc1`, 51.1% (active); that for `COc1ccc(OC)c(NC(=O)c2cc(-c3ccc(C)cc3O)n[nH]2)c1`, -0.5% (inactive). In the case of `CCCCn1c(SCC(=O)NCc2ccco2)nnc1-c1ccoc1C` it was -26.4% (inactive). In the case of `CCC(=O)Nc1ccc(NC(=O)c2ccco2)cc1`, the cytotoxicity is -4% (inactive). As for `CCc1[nH]nc2c1C(c1ccc(Br)s1)C(C#N)=C(N)O2` (configuration not stated), the cytotoxicity is 5% (inactive). In the case of `CCCCS(=O)(=O)/C=C\C=C/S(=O)(=O)CCCC` it was 112% (active); in that of `Cc1ccc(CNS(=O)(=O)c2ccc3oc(C(=O)O)c(C)c3c2)cc1`, 1.5% (inactive); in that of `CC(C)Oc1cccc(C(=O)Nc2ccccc2N2CCOCC2)c1`, -2.7% (inactive). Consider `CCOc1ccccc1N1CCN(c2nc(N)c(C#N)c(CC#N)c2C#N)CC1`, for which the cytotoxicity was -11.4% (inactive). In the case of `COc1ccc(C2/C(=C(/O)c3ccc(C)cc3)C(=O)C(=O)N2C)cc1` (configuration not stated) it was -6.1% (inactive); in that of `O=C(NC1CCCCC1)C1CCN(S(=O)(=O)c2cccc3cccnc23)CC1`, -12.2% (inactive); in that of `Cc1ccccc1Cn1c(=O)n(CCCC(=O)NCc2ccco2)c(=O)c2ccccc21`, -20.6% (inactive). On to `Cc1cccc(-n2c(C)nc3c(cnn3-c3ccc(F)cc3)c2=O)c1`, for which the cytotoxicity is -11.2% (inactive). Turning to `CCc1[nH]c(C)c(C(C)=O)c1C`, the cytotoxicity is 65.5% (active).

As to `NS(=O)(=O)c1ccc(Nc2nc(-c3ccc(O)cc3)cs2)cc1`, the cytotoxicity was 32.7% (inactive). In the case of `CCCCOc1ccc(/C(O)=C2/C(=O)C(=O)N(CCCOC)C2c2ccncc2)cc1C` (configuration not stated) it was -8.2% (inactive); in that of `CSc1nnc(-c2sc3cc(Cl)ccc3c2Cl)n1C`, -20.3% (inactive). Consider `COc1ccc(-c2coc3c(CN4CCCCC4)c(O)c(CN4CCCCC4)c(O)c3c2=O)cc1`, for which the cytotoxicity is 54.7% (active).

In the case of `O=C(O)c1c(-c2ccccc2)c2oc3ccccc3c2[nH]c1=O`, the cytotoxicity is 81.6% (active). In the case of `Cc1ccc(CNC2=NCCCCC2)n1C` it was 0.1% (inactive); in that of `Cc1sc2ncnc(Sc3nnnn3-c3ccccc3)c2c1C`, 101% (active); in that of `O=C(Nc1ccc2c(c1)OCO2)C1CCCN(S(=O)(=O)c2cccs2)C1` (configuration not stated), 0.2% (inactive). The result for `CC(C)OC(=O)c1c(NC(=O)c2cccs2)sc2c1CCCC2` reads -3.4% (inactive); that for `Cc1cc(Nc2ccccc2)nc(-c2ccccc2O)n1`, 1.4% (inactive). The result for `Cc1ccc2c(c1)c1c3n2CCN(C(=O)C2CC2)C3CCC1` (configuration not stated) reads -2.9% (inactive).

`O=C(c1ccc(Cn2cc(Br)cn2)cc1)N1CCN(c2ccccc2)CC1`: the cytotoxicity is 54.2% (active). With `Cc1nc(NC(=O)c2oc3ccccc3c2C)sc1C(=O)N(C)C`, the cytotoxicity is 12.9% (inactive). The result for `Cc1nc2nc(Cc3ccccc3)nn2c(C)c1Cl` reads 0.4% (inactive); that for `O=C(c1cccc(C(=O)N2CCN(c3ncccn3)CC2)c1)N1CCN(c2ncccn2)CC1`, -2.4% (inactive); that for `O=C(CCN1CCN(c2ccccc2F)CC1)Nc1ccccc1F`, -5.4% (inactive).

Turning to `CCOc1ccc(NC(=O)Cn2nnc(-c3ccccc3NC(=O)CC)n2)cc1`, the cytotoxicity was 5.1% (inactive). As to `CCc1c(C)nc2cc(-c3ccc(OC)c(OC)c3)nn2c1N1CCCC1`, the cytotoxicity was 19.1% (inactive).

As for `Cc1cc2c(=O)n(Cc3ccco3)c(SCC(=O)NCc3ccco3)nc2s1`, the cytotoxicity was -12.9% (inactive). The result for `COC(=O)c1sccc1NC(=O)c1ccc(OC)cc1` reads 13.2% (inactive); that for `COc1ccc2c(c1)-c1nc(NC(=O)c3cccs3)sc1CC2`, 80.1% (active).

On to `Cc1c(NC(=O)NC(=O)c2ccc(F)cc2)c(=O)n(-c2ccccc2)n1C`, for which the cytotoxicity is -11.2% (inactive).

For the compound `CCOC(=O)n1ccc(C(=O)Nc2ccccc2F)n1`, the cytotoxicity was -9.8% (inactive). In the case of `COc1ccc(CNC(=O)C(C#N)c2nc3ccccc3nc2N2CCCC2)cc1` (configuration not stated) it was -9.7% (inactive); in that of `COc1ccc(NS(=O)(=O)c2ccc3oc4ccccc4c3c2)cn1`, 35.2% (inactive).

On to `CC(=O)c1ccc(Oc2cc(C)nc(-n3nc(C)cc3C)n2)cc1`, for which the cytotoxicity was 56.4% (active).

For `COc1ccc(-c2nnc(Nc3nc4c(OC)cccc4s3)o2)cc1`, the cytotoxicity is 59.3% (active).

In the case of `COc1ccc(OC)c(Nc2nc(-c3cccs3)cs2)c1`, the cytotoxicity was 54.9% (active). The result for `Cc1ccc(NC(=O)c2nnn(-c3cc(C)cc(C)c3)c2N)cc1` reads 51.9% (active); that for `O=C1c2ccccc2C(O)N1Cc1ccco1` (configuration not stated), -9% (inactive). The result for `O=C(NCCN1CCN(c2ccccc2F)CC1)C1c2ccccc2C(=O)N2CCc3ccccc3C12` (configuration not stated) reads -3.5% (inactive); that for `CSc1ccc(S(=O)(=O)Nc2ccc(N3CCOCC3)c(Cl)c2)cc1`, -2.9% (inactive). In the case of `O=C1CCN(Cc2nnnn2CC2CCCO2)c2ccccc2N1` (configuration not stated) it was -13.4% (inactive).

Take `COc1ccc(Nc2nc(N3CCCC3)c3ccccc3n2)cc1`: the cytotoxicity was 22.5% (inactive). Regarding `c1ccc2c(c1)CCN2CCN1CCc2ccccc21`, the cytotoxicity was 1.1% (inactive). Regarding `CCCCS(=O)(=O)c1sc2nc3c(cc2c1N)CCCC3`, the cytotoxicity is -4.6% (inactive). For `O=C(NCC(=O)N(Cc1ccccc1)C(C(=O)NC1CCCC1)c1ccco1)c1ccco1` (configuration not stated), the cytotoxicity was -6.1% (inactive). In the case of `O=C(CSCc1ccco1)c1cccs1` it was -15.8% (inactive); in that of `CN1CCN(S(=O)(=O)c2ccc(NC(=O)Nc3cccc(Cl)c3)cc2)CC1`, 53% (active).

Turning to `COC(=O)c1ccccc1NC(=O)c1ccc(-c2ccccc2F)o1`, the cytotoxicity is 90.9% (active).

With `Cc1[nH]nc(-c2ccc(O)cc2O)c1Oc1ccccc1`, the cytotoxicity is 63.9% (active).
